How the values were obtained:
Experiment in all cases: DAPPL (digital affinity profiling via proximity ligation, sequencing); 10 mM Tris-HCl pH 7.5, 50 mM NaCl, 1 mM DTT, 4% glycerol, room temperature, 30 min; GST-TFs on glutathione beads, 16-mer random dsDNA library, 0.1% formaldehyde crosslink after washing; high values mean tight binding
Settings in all cases: protein: recombinant; tags: N-terminal GST; dsDNA, one strand shown
FLI1 = target: T1, FLI1 (Homo sapiens, UniProt Q01543 1-452)
T1 sequence: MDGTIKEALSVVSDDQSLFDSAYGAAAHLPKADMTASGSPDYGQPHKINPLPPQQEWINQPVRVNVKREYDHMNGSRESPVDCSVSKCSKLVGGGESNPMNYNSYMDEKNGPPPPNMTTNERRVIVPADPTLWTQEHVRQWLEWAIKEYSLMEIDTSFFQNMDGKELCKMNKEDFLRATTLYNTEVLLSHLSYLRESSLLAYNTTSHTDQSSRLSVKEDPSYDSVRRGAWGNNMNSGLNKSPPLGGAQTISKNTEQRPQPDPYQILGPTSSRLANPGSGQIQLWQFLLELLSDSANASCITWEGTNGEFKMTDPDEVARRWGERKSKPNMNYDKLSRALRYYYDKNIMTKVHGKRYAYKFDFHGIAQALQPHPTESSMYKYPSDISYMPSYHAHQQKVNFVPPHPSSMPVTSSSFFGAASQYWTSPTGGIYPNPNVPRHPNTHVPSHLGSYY
Outline: (§1)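 Beads coated with glutathione captured GST-fused human transcription factors that had been expressed in yeast, and the factors were then given DNA barcodes and pooled with a tag-only sample. The pools were incubated with 200 nmole of a random double-stranded 16-mer DNA library in Tris/NaCl/DTT/glycerol buffer for 30 min at room temperature, washed, crosslinked with 0.1% formaldehyde and proximity-ligated with BsaI/T4 ligase at 37 °C for 1 h. PCR amplification and Illumina NextSeq500 sequencing came last. Binding signal is each hexamer's read frequency for a factor divided by its frequency for the tag-only sample.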

ELK1 = target: T2, ELK1 (Homo sapiens, UniProt P19419 1-428)
T2 sequence: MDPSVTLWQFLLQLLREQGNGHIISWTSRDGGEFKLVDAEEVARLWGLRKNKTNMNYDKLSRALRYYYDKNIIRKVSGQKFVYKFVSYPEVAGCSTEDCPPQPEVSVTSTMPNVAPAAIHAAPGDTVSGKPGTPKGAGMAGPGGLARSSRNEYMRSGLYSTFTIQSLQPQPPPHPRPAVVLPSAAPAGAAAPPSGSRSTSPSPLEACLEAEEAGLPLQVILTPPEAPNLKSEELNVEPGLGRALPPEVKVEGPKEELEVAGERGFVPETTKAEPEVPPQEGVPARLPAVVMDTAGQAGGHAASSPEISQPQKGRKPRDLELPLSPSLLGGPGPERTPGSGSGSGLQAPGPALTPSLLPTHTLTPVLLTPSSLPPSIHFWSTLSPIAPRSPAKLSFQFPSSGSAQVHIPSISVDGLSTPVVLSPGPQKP
Outline: as §1

GABPA = target: T3, GABPA (Homo sapiens, UniProt Q06546 1-454)
T3 sequence: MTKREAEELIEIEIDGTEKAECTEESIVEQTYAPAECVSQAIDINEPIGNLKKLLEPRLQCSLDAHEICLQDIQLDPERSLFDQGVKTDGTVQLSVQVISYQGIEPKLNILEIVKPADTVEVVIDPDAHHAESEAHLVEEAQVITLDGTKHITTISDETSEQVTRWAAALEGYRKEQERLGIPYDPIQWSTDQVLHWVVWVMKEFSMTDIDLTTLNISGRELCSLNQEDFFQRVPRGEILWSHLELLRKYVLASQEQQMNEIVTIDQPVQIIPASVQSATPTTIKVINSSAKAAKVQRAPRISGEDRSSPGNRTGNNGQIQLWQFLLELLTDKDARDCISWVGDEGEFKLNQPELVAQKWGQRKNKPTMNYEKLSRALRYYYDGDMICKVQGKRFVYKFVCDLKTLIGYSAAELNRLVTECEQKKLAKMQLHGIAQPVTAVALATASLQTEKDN
Outline: as §1

ERG = target: T4, ERG (Homo sapiens, UniProt P11308 1-479)
T4 sequence: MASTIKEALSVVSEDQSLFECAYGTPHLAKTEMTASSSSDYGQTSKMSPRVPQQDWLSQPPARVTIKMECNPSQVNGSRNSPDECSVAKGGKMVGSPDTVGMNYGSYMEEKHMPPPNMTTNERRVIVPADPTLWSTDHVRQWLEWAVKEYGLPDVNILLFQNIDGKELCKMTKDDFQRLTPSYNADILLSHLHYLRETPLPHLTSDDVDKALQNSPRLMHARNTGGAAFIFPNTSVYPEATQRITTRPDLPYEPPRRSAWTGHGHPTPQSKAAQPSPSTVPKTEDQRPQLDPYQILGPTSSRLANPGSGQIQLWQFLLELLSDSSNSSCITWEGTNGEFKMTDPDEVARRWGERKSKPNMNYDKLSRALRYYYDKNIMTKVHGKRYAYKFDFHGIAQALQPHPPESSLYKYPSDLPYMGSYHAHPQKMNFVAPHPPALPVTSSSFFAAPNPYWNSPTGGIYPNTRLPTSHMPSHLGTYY
Outline: as §1

ELF1 = ELF1 (Homo sapiens, UniProt P32519 1-619)
Outline: as §1

SPIB = SPIB (Homo sapiens, UniProt Q01892 1-262)
Outline: as §1

ELK3 = target: T5, ELK3 (Homo sapiens, UniProt P41970 1-407)
T5 sequence: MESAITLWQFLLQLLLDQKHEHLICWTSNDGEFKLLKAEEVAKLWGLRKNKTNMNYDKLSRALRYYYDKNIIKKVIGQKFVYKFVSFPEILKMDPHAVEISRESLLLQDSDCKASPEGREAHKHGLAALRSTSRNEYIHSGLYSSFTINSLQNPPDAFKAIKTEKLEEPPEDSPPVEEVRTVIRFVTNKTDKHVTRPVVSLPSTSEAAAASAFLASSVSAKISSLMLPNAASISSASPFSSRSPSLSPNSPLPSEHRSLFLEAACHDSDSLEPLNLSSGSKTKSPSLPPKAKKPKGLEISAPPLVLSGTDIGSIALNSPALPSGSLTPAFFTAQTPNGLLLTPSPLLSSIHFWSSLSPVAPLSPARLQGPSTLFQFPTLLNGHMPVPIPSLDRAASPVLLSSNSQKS
Outline: as §1

FEV = target: T6, FEV (Homo sapiens, UniProt Q99581 1-238)
T6 sequence: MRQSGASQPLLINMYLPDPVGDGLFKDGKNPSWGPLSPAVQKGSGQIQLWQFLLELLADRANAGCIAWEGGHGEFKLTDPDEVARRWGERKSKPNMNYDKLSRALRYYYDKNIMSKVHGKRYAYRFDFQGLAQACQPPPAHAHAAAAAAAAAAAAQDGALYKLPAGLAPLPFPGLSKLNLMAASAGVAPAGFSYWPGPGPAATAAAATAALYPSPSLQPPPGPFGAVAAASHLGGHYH
Outline: as §1

ETV5 = ETV5 (Homo sapiens, UniProt P41161 1-510)
Outline: as §1

SPIC = target: T7, SPIC (Homo sapiens, UniProt Q8N5J4 1-248)
T7 sequence: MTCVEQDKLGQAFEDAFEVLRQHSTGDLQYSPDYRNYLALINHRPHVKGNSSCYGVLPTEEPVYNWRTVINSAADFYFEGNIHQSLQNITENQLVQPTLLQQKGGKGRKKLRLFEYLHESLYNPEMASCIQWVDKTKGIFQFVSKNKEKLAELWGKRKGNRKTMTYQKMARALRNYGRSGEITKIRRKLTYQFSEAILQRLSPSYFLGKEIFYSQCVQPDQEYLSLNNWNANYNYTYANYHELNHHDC
Outline: as §1

ELF4 = ELF4 (Homo sapiens, UniProt Q99607 1-663)
Outline: as §1

ELK4 = target: T8, ELK4 (Homo sapiens, UniProt P28324-2 1-405)
T8 sequence: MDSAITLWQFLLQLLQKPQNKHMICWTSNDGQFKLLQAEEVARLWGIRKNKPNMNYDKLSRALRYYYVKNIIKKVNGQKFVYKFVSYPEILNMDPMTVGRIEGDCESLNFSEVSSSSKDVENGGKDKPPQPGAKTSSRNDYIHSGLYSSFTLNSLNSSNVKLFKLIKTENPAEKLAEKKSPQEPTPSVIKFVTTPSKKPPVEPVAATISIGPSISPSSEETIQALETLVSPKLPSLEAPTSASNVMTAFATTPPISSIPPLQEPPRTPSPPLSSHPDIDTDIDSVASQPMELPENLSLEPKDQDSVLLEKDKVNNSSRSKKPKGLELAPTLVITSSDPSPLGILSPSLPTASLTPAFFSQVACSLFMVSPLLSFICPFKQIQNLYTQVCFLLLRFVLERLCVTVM
Outline: as §1

ETV2 = target: T9, ETV2 (Homo sapiens, UniProt O00321 1-342)
T9 sequence: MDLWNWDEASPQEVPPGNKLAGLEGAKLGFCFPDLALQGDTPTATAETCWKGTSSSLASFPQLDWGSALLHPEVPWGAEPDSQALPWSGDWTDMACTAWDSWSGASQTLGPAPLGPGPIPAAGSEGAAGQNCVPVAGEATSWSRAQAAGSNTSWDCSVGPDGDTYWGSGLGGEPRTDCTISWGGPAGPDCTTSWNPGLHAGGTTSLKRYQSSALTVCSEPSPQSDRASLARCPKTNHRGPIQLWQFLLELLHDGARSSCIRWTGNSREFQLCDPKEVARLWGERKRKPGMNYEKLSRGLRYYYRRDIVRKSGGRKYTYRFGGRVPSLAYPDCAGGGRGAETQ
Outline: as §1

ELF3 = target: T10, ELF3 (Homo sapiens, UniProt P78545 1-371)
T10 sequence: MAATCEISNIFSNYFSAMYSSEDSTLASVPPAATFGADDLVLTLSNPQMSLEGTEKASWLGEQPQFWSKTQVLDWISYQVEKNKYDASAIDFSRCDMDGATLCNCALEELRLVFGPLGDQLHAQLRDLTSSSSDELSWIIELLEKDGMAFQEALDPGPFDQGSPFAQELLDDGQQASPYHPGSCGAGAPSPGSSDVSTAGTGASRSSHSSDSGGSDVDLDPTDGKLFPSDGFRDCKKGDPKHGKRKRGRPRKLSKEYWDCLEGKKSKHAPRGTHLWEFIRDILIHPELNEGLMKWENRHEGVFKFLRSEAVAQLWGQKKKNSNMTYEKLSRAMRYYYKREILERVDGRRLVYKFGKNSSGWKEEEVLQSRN
Outline: as §1

EHF = target: T11, EHF (Homo sapiens, UniProt Q9NZC4 1-300)
T11 sequence: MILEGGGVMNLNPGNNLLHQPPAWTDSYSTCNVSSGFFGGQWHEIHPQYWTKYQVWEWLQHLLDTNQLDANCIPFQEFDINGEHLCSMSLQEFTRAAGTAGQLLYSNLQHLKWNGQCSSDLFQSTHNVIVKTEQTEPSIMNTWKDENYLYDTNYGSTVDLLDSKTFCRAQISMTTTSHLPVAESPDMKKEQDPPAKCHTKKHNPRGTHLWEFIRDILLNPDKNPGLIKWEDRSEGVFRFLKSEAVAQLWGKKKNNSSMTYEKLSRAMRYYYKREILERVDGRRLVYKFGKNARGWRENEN
Outline: as §1

SPI1 = SPI1 (Homo sapiens, UniProt P17947 1-270)
Outline: as §1

Sequence of ELF4 (Q99607 whole entry): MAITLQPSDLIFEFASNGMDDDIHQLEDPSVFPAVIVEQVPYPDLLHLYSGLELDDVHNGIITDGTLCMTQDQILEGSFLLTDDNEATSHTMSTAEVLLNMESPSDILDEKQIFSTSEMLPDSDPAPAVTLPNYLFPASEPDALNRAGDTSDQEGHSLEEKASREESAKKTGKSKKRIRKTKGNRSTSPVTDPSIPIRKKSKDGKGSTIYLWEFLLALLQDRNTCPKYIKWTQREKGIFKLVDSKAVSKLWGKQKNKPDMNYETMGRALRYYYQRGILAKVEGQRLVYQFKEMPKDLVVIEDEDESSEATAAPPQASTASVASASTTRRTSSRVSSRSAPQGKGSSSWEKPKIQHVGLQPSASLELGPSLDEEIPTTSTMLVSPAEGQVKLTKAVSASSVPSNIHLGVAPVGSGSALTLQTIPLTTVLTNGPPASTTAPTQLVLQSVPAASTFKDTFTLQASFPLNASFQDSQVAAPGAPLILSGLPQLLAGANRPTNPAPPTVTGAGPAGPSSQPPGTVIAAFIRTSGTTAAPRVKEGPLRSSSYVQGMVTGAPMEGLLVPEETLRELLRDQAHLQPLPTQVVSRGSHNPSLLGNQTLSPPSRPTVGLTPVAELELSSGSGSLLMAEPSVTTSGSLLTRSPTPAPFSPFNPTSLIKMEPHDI
Sequence of ETV5 (P41161 whole entry): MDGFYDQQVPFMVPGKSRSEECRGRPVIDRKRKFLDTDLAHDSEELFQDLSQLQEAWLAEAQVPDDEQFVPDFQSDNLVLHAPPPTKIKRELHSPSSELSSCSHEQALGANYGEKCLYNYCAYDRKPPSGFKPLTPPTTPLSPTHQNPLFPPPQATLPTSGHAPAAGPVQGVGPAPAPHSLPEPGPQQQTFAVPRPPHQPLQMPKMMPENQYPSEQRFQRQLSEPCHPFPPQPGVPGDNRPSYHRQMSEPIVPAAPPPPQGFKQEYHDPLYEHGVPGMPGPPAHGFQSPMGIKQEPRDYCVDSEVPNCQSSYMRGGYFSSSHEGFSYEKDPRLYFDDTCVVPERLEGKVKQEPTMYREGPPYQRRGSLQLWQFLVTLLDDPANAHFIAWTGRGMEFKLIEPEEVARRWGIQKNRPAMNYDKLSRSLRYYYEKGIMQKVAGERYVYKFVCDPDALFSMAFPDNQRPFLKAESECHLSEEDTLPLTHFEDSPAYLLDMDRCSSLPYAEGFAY
Sequence of ELF1 (P32519 whole entry): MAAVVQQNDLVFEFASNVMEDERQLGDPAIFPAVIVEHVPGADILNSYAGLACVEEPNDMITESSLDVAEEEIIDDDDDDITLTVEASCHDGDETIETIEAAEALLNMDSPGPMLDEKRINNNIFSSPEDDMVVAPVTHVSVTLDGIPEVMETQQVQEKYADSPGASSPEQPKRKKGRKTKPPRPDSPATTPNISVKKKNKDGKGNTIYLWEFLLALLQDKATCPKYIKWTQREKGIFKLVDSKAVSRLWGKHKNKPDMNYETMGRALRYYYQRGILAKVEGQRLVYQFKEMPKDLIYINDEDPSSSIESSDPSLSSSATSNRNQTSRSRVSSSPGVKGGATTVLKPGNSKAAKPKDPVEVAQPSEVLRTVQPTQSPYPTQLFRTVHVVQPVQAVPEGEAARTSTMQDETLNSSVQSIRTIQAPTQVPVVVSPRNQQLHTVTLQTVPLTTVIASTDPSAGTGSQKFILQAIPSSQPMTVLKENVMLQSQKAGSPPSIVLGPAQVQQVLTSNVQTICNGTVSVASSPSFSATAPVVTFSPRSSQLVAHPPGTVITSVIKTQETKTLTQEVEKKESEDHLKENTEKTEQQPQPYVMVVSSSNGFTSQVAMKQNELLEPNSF
Sequence of SPIB (Q01892 whole entry): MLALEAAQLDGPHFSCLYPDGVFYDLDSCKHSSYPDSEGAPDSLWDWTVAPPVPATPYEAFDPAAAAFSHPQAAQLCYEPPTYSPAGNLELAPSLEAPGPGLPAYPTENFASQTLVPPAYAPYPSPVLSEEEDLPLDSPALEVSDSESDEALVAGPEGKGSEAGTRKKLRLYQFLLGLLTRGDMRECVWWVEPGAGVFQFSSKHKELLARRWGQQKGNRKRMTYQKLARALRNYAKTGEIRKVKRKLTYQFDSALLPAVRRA

Sequence	binding signal (FLI1)	binding signal (ELK1)	binding signal (GABPA)	binding signal (ERG)	binding signal (ELF1)	binding signal (SPIB)	binding signal (ELK3)	binding signal (FEV)	binding signal (ETV5)	binding signal (SPIC)	binding signal (ELF4)	binding signal (ELK4)	binding signal (ETV2)	binding signal (ELF3)	binding signal (EHF)	binding signal (SPI1)
CTCAGG	1.08 fold enrichment (6-mer frequency, TF over GST control)	1.13 fold enrichment (6-mer frequency, TF over GST control)	1.02 fold enrichment (6-mer frequency, TF over GST control)	1.1 fold enrichment (6-mer frequency, TF over GST control)	1.08 fold enrichment (6-mer frequency, TF over GST control)	1.11 fold enrichment (6-mer frequency, TF over GST control)	1.07 fold enrichment (6-mer frequency, TF over GST control)	1.09 fold enrichment (6-mer frequency, TF over GST control)	1.06 fold enrichment (6-mer frequency, TF over GST control)	1.06 fold enrichment (6-mer frequency, TF over GST control)	1.07 fold enrichment (6-mer frequency, TF over GST control)	1.05 fold enrichment (6-mer frequency, TF over GST control)	1.12 fold enrichment (6-mer frequency, TF over GST control)	1.15 fold enrichment (6-mer frequency, TF over GST control)		
GTCACT	1.1 fold enrichment (6-mer frequency, TF over GST control)	1.07 fold enrichment (6-mer frequency, TF over GST control)	1.08 fold enrichment (6-mer frequency, TF over GST control)	1.13 fold enrichment (6-mer frequency, TF over GST control)	1.1 fold enrichment (6-mer frequency, TF over GST control)	1.21 fold enrichment (6-mer frequency, TF over GST control)	1.06 fold enrichment (6-mer frequency, TF over GST control)	1.18 fold enrichment (6-mer frequency, TF over GST control)	1.14 fold enrichment (6-mer frequency, TF over GST control)	1.01 fold enrichment (6-mer frequency, TF over GST control)	1.09 fold enrichment (6-mer frequency, TF over GST control)	1.07 fold enrichment (6-mer frequency, TF over GST control)	1.14 fold enrichment (6-mer frequency, TF over GST control)	1.26 fold enrichment (6-mer frequency, TF over GST control)	1.15 fold enrichment (6-mer frequency, TF over GST control)	1.19 fold enrichment (6-mer frequency, TF over GST control)

From paper PMC7862700, “An all-to-all approach to the identification of sequence-specific readers for epigenetic DNA modifications on cytosine”
